Test results as given in ChEMBL document CHEMBL1157539, “Thousands of chemical starting points for antimalarial lead identification” (Nature, 2010).

The molecules below were run on HepG2 (assay: GSK_TCMDC: Percent inhibition of human HepG2 cell line. Test compounds present at 10uM.).
Format: functional
`COc1ccc2nccc([C@@H](O)CN3CCC(NCc4cnc5c(c4)NC(=O)CS5)C(F)C3)c2c1.Cl` (stereo partly specified) was tested, and the Inhibition was 0%.
Molecule `CC(Cl)=CCc1c(C)nc2c(ccc3ccccc32)c1O` has an Inhibition of 24%.
`NC(CC1CC(=O)N1CC(=O)O)C(=O)O` (stereo unspecified) gave an Inhibition of 56%.
`CCN(CC)CCCC(C)Nc1ccnc2[nH]c3ccccc3c12` (stereo unspecified) was tested, and the Inhibition was 0%.
In the case of `Cc1ccc(C2CC(=O)CC(c3ccccn3)C2[N+](=O)[O-])cc1` (stereo unspecified), the Inhibition is reported as 5%.
In the case of `Cc1[nH]c(C)c(-c2ccc(OCCCc3ccccn3)cc2)c(=O)c1Br.Cl`, the Inhibition is reported as 0%.
`COC(=O)c1ccc2nc(-c3ccc(C(=O)NC4CCN(Cc5ccccc5)CC4)s3)[nH]c2c1` gave an Inhibition of 0%.
With `COc1ccc(CNc2nc(NCc3ccc(C(F)(F)F)cc3)c3cc(OC)c(OC)cc3n2)cc1OC` the Inhibition was 80%.
`O=C(NC1CCCCN(Cc2ccccc2O)C1)c1cccc(C(F)(F)F)c1.O=C(O)C(F)(F)F` (stereo unspecified) was tested, and the Inhibition was 0%.
Work on `CCN(CC)/C(=N/C(=N)NCc1ccc(Cl)cc1Cl)NCCCCCCN/C(=N\C(=N)NCc1ccc(Cl)cc1Cl)N(CC)CC` yielded an Inhibition of 16%.
`CCCn1c(O)nnc1SCC(=O)Nc1cc(Cl)ccc1Cl` gave an Inhibition of 0%.
